S1P2 antag: antagonists of human S1P2 receptor. cell-based S1P2 antagonist assay, inhibition at 5 uM. inhibition, % at 5 µM. actives 0.21% (n = 97,000). AID 736; in the data active means inhibition above about 45%;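 further: CRE beta-lactamase reporter cells expressing human S1P2 stimulated with S1P; 0% = agonist at EC80 alone and 100% = agonist plus reference antagonist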
Target sequence (O95136 whole entry, looked up): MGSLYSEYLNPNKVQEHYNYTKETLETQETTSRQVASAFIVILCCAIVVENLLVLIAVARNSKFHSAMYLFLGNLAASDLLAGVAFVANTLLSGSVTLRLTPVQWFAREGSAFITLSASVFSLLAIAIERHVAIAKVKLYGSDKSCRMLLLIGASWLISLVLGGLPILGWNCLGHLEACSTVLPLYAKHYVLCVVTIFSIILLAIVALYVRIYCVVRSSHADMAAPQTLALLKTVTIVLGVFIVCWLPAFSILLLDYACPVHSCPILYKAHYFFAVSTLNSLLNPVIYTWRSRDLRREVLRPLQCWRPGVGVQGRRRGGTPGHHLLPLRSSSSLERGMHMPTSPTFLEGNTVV
PostGolgi yeast: growth inhibition of a yeast mutant, post-Golgi transport screen; actives 0.9% (n = 98,000); inhibition, % at 10 µM; post-Golgi transport phenotypic cell assay; AID 739;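 further: yeast cells grown in 1536-well plates; yeast grown about 18 h at 30C before absorbance read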
GALR2 agonist: GALR2 (human) receptor agonism | actives 0.48% (n = 140,000) | activation, % (concentration not given with the values) | GALR2-expressing cells, agonist activation read-out; in the data active means activation above about 5%, passing the limit was not always enough;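 further: 0% = vehicle buffer wells and 100% = reference agonist at full effect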
PostGolgi ctrl: yeast control strain growth, post-Golgi counter-screen. actives 5% (n = 98,000). inhibition, % at 10 µM. efflux-deficient yeast background strain, growth absorbance A615, 16 h
S1P2 ag: agonists of human S1P2 receptor. O95136. S1P2-expressing cell line, agonist reporter read-out. activation, % at 4.5 µM. actives 0.46% (n = 97,000); in the data active means activation above about 16%;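 further: 0% = vehicle low control and 100% = maximal reference agonist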
GALR2 blocker: blocks the human galanin receptor 2; O43603; GALR2-expressing cells, antagonist mode; inhibition, % at 4 µM; actives 0.39% (n = 140,000); in the data active means inhibition above about 27%;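 further: cells stimulated with galanin 1-16 at roughly its EC80; 0% = agonist challenge control and 100% = basal control without agonist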
* = called active by the depositor; . = not tested or not shown. Shown is part of a subset that was picked to be rich in hits. Unless noted, no stated cut-off is given here; in the data, active means inhibition above about 30%; inactive means the rest.

SMILES	S1P2 antag	PostGolgi yeast	GALR2 agonist	PostGolgi ctrl	S1P2 ag	GALR2 blocker
COc1cc2c(cc1NC(=O)CN1CCN(S(=O)(=O)c3ccc(C)cc3)CC1)oc1ccccc12	-9	17	-2	13	10	4
OCCn1c(SCCOc2ccccc2F)nc2ccccc21	-18	5	-1	41*	6	12
CC1=C(C(=O)Nc2cc(-c3cccc(F)c3)[nH]n2)C2(CCCCC2)OC1=O	.	2	-1	32*	.	0
C/C(=C/C(=O)N1CCc2ccccc21)C(=O)O	.	.	0	.	.	0
O=C1COc2cccnc2N1	-11	-1	-3	38*	-1	13
CS(=O)(=O)N(CC(=O)NCCSc1ccccn1)c1cccc2ccccc12	.	.	-2	.	.	5
O=C(CSc1c(Cl)cccc1Cl)N1CCC(c2nc3ccccc3s2)CC1	0	-4	0	20	-5	4
CC1=C(C(=O)OCC(C)C)C(c2ccsc2)C2=C(CCCC2=O)N1 (configuration not stated)	.	.	0	.	.	-6
CC(C)CN=C(NS(=O)(=O)c1ccccc1)C(Cl)(Cl)Cl	.	.	-1	.	.	-7
O=[N+]([O-])c1cc(C(F)(F)F)ccc1NCCc1c[nH]c2ccc(O)cc12	-20	29	-5	55*	-7	9
Cc1ccc(-c2csc(NC(=O)c3ccc4c(=O)n5c(nc4c3)CCCCC5)n2)cc1	.	.	-1	.	.	3
Cc1cc(C(=O)c2ccc(C(C)(C)C)cc2)c(NC(=O)CCl)s1	.	.	1	.	.	-4
COc1cc2c(cc1OC)C1=C(C#N)CC/C(=N\S(=O)(=O)c3cccc(Cl)c3)N1CC2	-41	-1	0	23	49*	5
CN1c2ccccc2Oc2c(c(=O)n(C)c(=O)n2C)C1c1cccc([N+](=O)[O-])c1 (configuration not stated)	23	-7	0	9	-2	2
CCc1cc2cccc(C)c2nc1SCC(=O)N1CCN(C(=O)c2ccco2)CC1	.	-4	-1	36*	.	11
O=C(c1ccc(Cl)c(Cl)c1)c1cc(-c2ccccn2)c(N2CCOCC2)s1	14	-3	-2	56*	-9	-3
FC(F)(F)c1cc(-c2ccccc2)nc(NCc2cccnc2)n1	-2	-6	-3	34*	-1	0
COc1cnc(-c2ccccn2)nc1Sc1ccc(Cl)cc1	8	3	-1	35*	-3	-2
CC(C)(C)Nc1nc(SCc2ccccc2)nc(N2CCOCC2)n1	-46	-6	-2	47*	-3	-3
O=C(O)c1ccc(COc2ccc(/C=N/NC(=O)c3cccs3)cc2)cc1	-4	-1	0	10	-7	0
Cc1nc(NC(=O)c2ccccc2)sc1-c1csc(Nc2ccc(Cl)cc2)n1	7	-7	-1	19	-6	13
Cc1ccc2nc(NNC(=O)c3ccc(S(=O)(=O)N4CCc5ccccc5C4)cc3)sc2c1	.	.	-3	.	.	-3
c1ccc2c(c1)OCC(c1csc3ncnc(N4CCCC4)c13)O2 (configuration not stated)	-26	20	0	20	1	-8
COc1ccccc1N1CCN(C(=O)c2oc3cc(C)c(C)cc3c2C)CC1	-11	-4	1	42*	-6	-9
COC(=O)c1cn(CC(=O)N2C(C)CCCC2C)c2ccccc12 (configuration not stated)	-7	.	-2	.	-9	15
SMILES	S1P2 antag	PostGolgi yeast	GALR2 agonist	PostGolgi ctrl	S1P2 ag	GALR2 blocker
O=C(COc1ccc(Cl)cc1Cl)NCCCN1CCOCC1	12	65*	0	18	-8	-6
CCOC(=O)C(C)C1(O)c2ccccc2-c2ncccc21 (configuration not stated)	-5	3	-1	8	-4	7
COc1ccc(-c2cc(C(F)(F)F)c3c(=O)n(-c4ccccc4)[nH]c3n2)cc1	12	13	-1	33*	-6	6
CCOc1ccccc1N1CCN(C(=O)CCCc2nc3ccccc3s2)CC1	.	.	-2	.	.	-2
Nc1nc2ccc(OC(F)(F)F)cc2s1	.	.	0	.	.	4
Cc1nnc(NC(=O)c2sc3nc(-c4cccs4)cc(C(F)(F)F)c3c2N)s1	-1	6	0	-5	-10	8
Cc1nn(-c2ccccc2)c(C)c1/C=N/NC(=O)c1cc(-c2cccs2)[nH]n1	.	.	3	.	.	22
Cc1ccc(S(=O)(=O)Nc2cccc(NC(=O)CN3CCCCC3)c2)cc1	-3	-5	-1	23	1	-15
Brc1ccccc1Cn1c(-c2cncs2)nc2ccccc21	-2	8	-1	63*	-1	-11

Assay outcomes as filed in PubChem BioAssay.
